Test in all cases: HT-SELEX; 20 mM HEPES pH 7, 140 mM KCl, 5 mM NaCl, 1 mM K2HPO4, 2 mM MgSO4, 100 uM EGTA, ZnSO4, 0.1% Tween20; room temperature, 1 h; high values mean tight binding
Details in all cases: protein: ivt; tags: eGFP (N-terminal); dsDNA, one strand shown

For one experiment, the target named is ZNF721 full-length (Homo sapiens, UniProt Q8TF20-2 1-923). The procedure, abridged: (§1)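 A tagged transcription factor, either full-length or its DNA-binding-domain fragment, was made in HEK293 lysate or cell-free extract, immobilised on beads and incubated with a randomized 40-base DNA library for 1 h at room temperature in HEPES/KCl low-stringency buffer containing Tween20. Washed beads were heat-eluted, and the bound DNA was PCR-amplified over successive cycles and Illumina-sequenced at ~3 million 60 bp reads per sample. The binding signal is the relative k-mer count in selected reads, where a higher value means tighter binding.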
ZNF721 full-length, sequence (Q8TF20 other isoform, or with tags, fused parts or gaps): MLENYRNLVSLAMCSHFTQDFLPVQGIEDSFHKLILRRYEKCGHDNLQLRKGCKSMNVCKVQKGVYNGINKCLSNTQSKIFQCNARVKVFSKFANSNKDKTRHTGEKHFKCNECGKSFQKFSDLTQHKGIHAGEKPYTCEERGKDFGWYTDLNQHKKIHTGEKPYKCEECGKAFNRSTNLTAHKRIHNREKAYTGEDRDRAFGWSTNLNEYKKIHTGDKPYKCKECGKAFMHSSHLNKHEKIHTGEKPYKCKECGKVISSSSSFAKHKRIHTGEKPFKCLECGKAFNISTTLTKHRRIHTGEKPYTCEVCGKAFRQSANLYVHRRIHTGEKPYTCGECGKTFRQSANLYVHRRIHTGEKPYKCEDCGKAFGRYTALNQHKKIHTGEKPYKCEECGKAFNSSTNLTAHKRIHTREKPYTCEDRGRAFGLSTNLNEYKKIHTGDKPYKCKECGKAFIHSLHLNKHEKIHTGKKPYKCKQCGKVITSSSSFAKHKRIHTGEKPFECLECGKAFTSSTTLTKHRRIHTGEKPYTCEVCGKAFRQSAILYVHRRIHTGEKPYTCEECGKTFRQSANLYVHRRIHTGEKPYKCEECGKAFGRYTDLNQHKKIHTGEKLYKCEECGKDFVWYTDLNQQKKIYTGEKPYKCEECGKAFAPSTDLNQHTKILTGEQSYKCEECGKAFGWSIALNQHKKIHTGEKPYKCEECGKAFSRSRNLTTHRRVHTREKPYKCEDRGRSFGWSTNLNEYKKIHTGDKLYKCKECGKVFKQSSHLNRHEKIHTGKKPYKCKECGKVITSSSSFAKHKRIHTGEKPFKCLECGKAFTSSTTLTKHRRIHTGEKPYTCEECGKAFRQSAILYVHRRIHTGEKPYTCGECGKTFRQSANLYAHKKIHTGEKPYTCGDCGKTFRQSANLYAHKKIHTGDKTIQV

For the next experiment, the target named is ZNF721 DBD1 (Homo sapiens, UniProt Q8TF20-2 29-461). Put shortly: as §1
ZNF721 DBD1, sequence (Q8TF20 17-449): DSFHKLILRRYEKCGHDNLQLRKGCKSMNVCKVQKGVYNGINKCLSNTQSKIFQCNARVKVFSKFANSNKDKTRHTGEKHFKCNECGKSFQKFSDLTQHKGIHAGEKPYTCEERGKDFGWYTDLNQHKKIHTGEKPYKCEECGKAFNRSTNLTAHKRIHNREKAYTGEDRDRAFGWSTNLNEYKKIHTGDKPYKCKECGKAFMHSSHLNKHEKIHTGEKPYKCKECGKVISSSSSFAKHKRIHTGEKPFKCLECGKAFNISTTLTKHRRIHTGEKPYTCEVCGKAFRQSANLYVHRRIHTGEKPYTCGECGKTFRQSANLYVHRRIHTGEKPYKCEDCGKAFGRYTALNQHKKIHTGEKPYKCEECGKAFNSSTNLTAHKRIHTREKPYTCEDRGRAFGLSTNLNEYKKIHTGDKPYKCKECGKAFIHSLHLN
The target in a further experiment is ZNF721 DBD2 (Homo sapiens, UniProt Q8TF20-2 395-923). Put shortly: as §1
ZNF721 DBD2, sequence (Q8TF20 383-911): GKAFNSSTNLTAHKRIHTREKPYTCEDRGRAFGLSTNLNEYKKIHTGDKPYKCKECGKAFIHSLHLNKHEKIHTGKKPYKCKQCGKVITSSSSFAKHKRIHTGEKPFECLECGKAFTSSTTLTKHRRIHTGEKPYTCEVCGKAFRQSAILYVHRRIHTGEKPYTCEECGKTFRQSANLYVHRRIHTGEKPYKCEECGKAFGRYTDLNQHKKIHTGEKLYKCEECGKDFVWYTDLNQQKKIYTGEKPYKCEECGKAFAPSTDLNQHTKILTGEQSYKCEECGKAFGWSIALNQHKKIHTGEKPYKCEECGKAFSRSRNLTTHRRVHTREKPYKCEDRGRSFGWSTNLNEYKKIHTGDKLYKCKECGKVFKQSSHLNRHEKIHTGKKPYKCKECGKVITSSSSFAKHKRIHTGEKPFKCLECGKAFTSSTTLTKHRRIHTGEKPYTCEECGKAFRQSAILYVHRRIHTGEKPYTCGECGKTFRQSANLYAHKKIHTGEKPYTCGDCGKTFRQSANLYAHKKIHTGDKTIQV

As to CACCTCCCCC, the binding signal is 0.188 relative 10-mer count with ZNF721 full-length, 0.00798 relative 10-mer count with ZNF721 DBD1 and 0.00443 relative 10-mer count in the experiment with ZNF721 DBD2.

As for CCCGCCCCCA, the binding signal amounted to 0.153 relative 10-mer count with ZNF721 full-length, 0.00706 relative 10-mer count with ZNF721 DBD1 and 0.00132 relative 10-mer count with ZNF721 DBD2.

CCCCGCACCC: the binding signal with ZNF721 full-length amounted to 0.179 relative 10-mer count; with ZNF721 DBD1, 0.00812 relative 10-mer count; with ZNF721 DBD2, 0.00252 relative 10-mer count.

Take CCCCCCGTCC: the binding signal with ZNF721 full-length was found to be 0.134 relative 10-mer count; with ZNF721 DBD1, 0.00491 relative 10-mer count; with ZNF721 DBD2, 0.00288 relative 10-mer count.

Take AGGGGGGTGG: the binding signal was 0.157 relative 10-mer count with ZNF721 full-length, 0.00835 relative 10-mer count with ZNF721 DBD1 and 0.00407 relative 10-mer count with ZNF721 DBD2.

Regarding CCACACCCCC, the binding signal was determined as 0.201 relative 10-mer count with ZNF721 full-length, 0.00738 relative 10-mer count with ZNF721 DBD1 and 0.00276 relative 10-mer count in the experiment with ZNF721 DBD2.

With AAGGCATACC, the binding signal was found to be 0.13 relative 10-mer count in the experiment with ZNF721 full-length, 0.00183 relative 10-mer count in the experiment with ZNF721 DBD1 and 0.114 relative 10-mer count in the experiment with ZNF721 DBD2.

As for CCCACCGCCA, the figures for the binding signal with ZNF721 full-length, in the experiment with ZNF721 DBD1 and with ZNF721 DBD2 were 0.13 relative 10-mer count, 0.00422 relative 10-mer count and 0.00563 relative 10-mer count, respectively.

Regarding AAAAAAAGCT, the binding signal with ZNF721 full-length was 0.472 relative 10-mer count; with ZNF721 DBD1 it was 0.169 relative 10-mer count; with ZNF721 DBD2, 0.00923 relative 10-mer count.

As for CCCCAACCCA, the values for the binding signal with ZNF721 full-length, with ZNF721 DBD1 and with ZNF721 DBD2 were 0.13 relative 10-mer count, 0.00482 relative 10-mer count and 0.00384 relative 10-mer count, respectively.

Turning to AGCATCTCCA, the binding signal with ZNF721 full-length amounted to 0.132 relative 10-mer count; with ZNF721 DBD1 it was 0.0129 relative 10-mer count; with ZNF721 DBD2, 0.121 relative 10-mer count.

As to CACCACCACC, the results for the binding signal in the experiment with ZNF721 full-length, in the experiment with ZNF721 DBD1 and with ZNF721 DBD2 were 0.19 relative 10-mer count, 0.0072 relative 10-mer count and 0.0109 relative 10-mer count, respectively.

In the case of AGAAAAAACA, the values for the binding signal with ZNF721 full-length, with ZNF721 DBD1 and with ZNF721 DBD2 were 0.12 relative 10-mer count, 0.00211 relative 10-mer count and 0.0902 relative 10-mer count, respectively.

For the sequence CACAAAAAAA, the binding signal came to 0.181 relative 10-mer count with ZNF721 full-length, 0.0107 relative 10-mer count with ZNF721 DBD1 and 0.0847 relative 10-mer count in the experiment with ZNF721 DBD2.

Turning to AGGGGGCGGG, the binding signal in the experiment with ZNF721 full-length amounted to 0.128 relative 10-mer count; with ZNF721 DBD1, 0.00463 relative 10-mer count; with ZNF721 DBD2, 0.0012 relative 10-mer count.

As for CACCCTCCAC, the binding signal was 0.106 relative 10-mer count with ZNF721 full-length, 0.0056 relative 10-mer count with ZNF721 DBD1 and 0.00587 relative 10-mer count in the experiment with ZNF721 DBD2.

In the case of CCACCACCCG, the figures for the binding signal with ZNF721 full-length, in the experiment with ZNF721 DBD1 and in the experiment with ZNF721 DBD2 were 0.131 relative 10-mer count, 0.00564 relative 10-mer count and 0.00467 relative 10-mer count, respectively.

CCAAAAAAAC: the binding signal stood at 0.106 relative 10-mer count in the experiment with ZNF721 full-length, 0.0017 relative 10-mer count in the experiment with ZNF721 DBD1 and 0.082 relative 10-mer count with ZNF721 DBD2.

On to CCGCCCCCGC, for which the binding signal with ZNF721 full-length worked out at 0.127 relative 10-mer count; with ZNF721 DBD1, 0.00491 relative 10-mer count; in the experiment with ZNF721 DBD2, 0.0018 relative 10-mer count.

For GCACCCACCC, the binding signal in the experiment with ZNF721 full-length worked out at 0.107 relative 10-mer count; in the experiment with ZNF721 DBD1 it was 0.00523 relative 10-mer count; with ZNF721 DBD2, 0.00479 relative 10-mer count.

For CCCCCTTCCC, the binding signal in the experiment with ZNF721 full-length was 0.122 relative 10-mer count; in the experiment with ZNF721 DBD1, 0.00537 relative 10-mer count; with ZNF721 DBD2 it was 0.00264 relative 10-mer count.

As for CACCCCACCA, the binding signal worked out at 0.182 relative 10-mer count with ZNF721 full-length, 0.00725 relative 10-mer count with ZNF721 DBD1 and 0.00587 relative 10-mer count in the experiment with ZNF721 DBD2.

For AGCATATCCA, the binding signal was 0.107 relative 10-mer count with ZNF721 full-length, 0.0108 relative 10-mer count in the experiment with ZNF721 DBD1 and 0.102 relative 10-mer count with ZNF721 DBD2.

Regarding CCTCCCCCCG, the binding signal was found to be 0.143 relative 10-mer count with ZNF721 full-length, 0.00541 relative 10-mer count with ZNF721 DBD1 and 0.00348 relative 10-mer count in the experiment with ZNF721 DBD2.

On to CCCACCCACG, for which the binding signal is 0.141 relative 10-mer count with ZNF721 full-length, 0.00472 relative 10-mer count with ZNF721 DBD1 and 0.00551 relative 10-mer count with ZNF721 DBD2.

For ACCCTCCACC, the binding signal with ZNF721 full-length was 0.127 relative 10-mer count; with ZNF721 DBD1, 0.00482 relative 10-mer count; with ZNF721 DBD2 it was 0.00707 relative 10-mer count.

Consider ATAAAAAAGC, for which the figures for the binding signal with ZNF721 full-length, with ZNF721 DBD1 and with ZNF721 DBD2 were 0.12 relative 10-mer count, 0.0221 relative 10-mer count and 0.0443 relative 10-mer count, respectively.

In the case of ACCCCACCGC, the binding signal is 0.106 relative 10-mer count with ZNF721 full-length, 0.00408 relative 10-mer count with ZNF721 DBD1 and 0.00336 relative 10-mer count with ZNF721 DBD2.

TAAAAAAAAA: the binding signal in the experiment with ZNF721 full-length was 0.115 relative 10-mer count; in the experiment with ZNF721 DBD1 it was 0.0133 relative 10-mer count; with ZNF721 DBD2, 0.0464 relative 10-mer count.

With GACCCACCCC, the binding signal with ZNF721 full-length amounted to 0.124 relative 10-mer count; with ZNF721 DBD1, 0.00427 relative 10-mer count; in the experiment with ZNF721 DBD2, 0.0018 relative 10-mer count.

Regarding AAGGGGTGGG, the binding signal with ZNF721 full-length is 0.102 relative 10-mer count; with ZNF721 DBD1 it was 0.00546 relative 10-mer count; with ZNF721 DBD2, 0.00395 relative 10-mer count.

For AACAAGCAGC, the values for the binding signal with ZNF721 full-length, with ZNF721 DBD1 and with ZNF721 DBD2 were 0.132 relative 10-mer count, 0.0039 relative 10-mer count and 0.0997 relative 10-mer count, respectively.

Consider CCCCCCACAC, for which the results for the binding signal in the experiment with ZNF721 full-length, with ZNF721 DBD1 and with ZNF721 DBD2 were 0.17 relative 10-mer count, 0.00656 relative 10-mer count and 0.00671 relative 10-mer count, respectively.

On to CCCCTCCCCA, for which the binding signal was determined as 0.188 relative 10-mer count with ZNF721 full-length, 0.00734 relative 10-mer count with ZNF721 DBD1 and 0.00455 relative 10-mer count with ZNF721 DBD2.

In the case of ACGAAAAAAG, the binding signal with ZNF721 full-length was found to be 0.126 relative 10-mer count; in the experiment with ZNF721 DBD1, 0.0251 relative 10-mer count; in the experiment with ZNF721 DBD2, 0.0417 relative 10-mer count.

CCCCACACCA: the binding signal with ZNF721 full-length came to 0.118 relative 10-mer count; in the experiment with ZNF721 DBD1, 0.00417 relative 10-mer count; with ZNF721 DBD2, 0.00575 relative 10-mer count.

Take CCACCCCATC: the binding signal in the experiment with ZNF721 full-length is 0.11 relative 10-mer count; with ZNF721 DBD1, 0.00509 relative 10-mer count; with ZNF721 DBD2, 0.00791 relative 10-mer count.

For the sequence GGGGGTGGGA, the results for the binding signal with ZNF721 full-length, with ZNF721 DBD1 and with ZNF721 DBD2 were 0.205 relative 10-mer count, 0.0115 relative 10-mer count and 0.00312 relative 10-mer count, respectively.

In the case of CAGGGTGGGG, the binding signal with ZNF721 full-length was 0.111 relative 10-mer count; with ZNF721 DBD1 it was 0.00399 relative 10-mer count; with ZNF721 DBD2, 0.00384 relative 10-mer count.

With CCACCACCAC, the binding signal is 0.19 relative 10-mer count in the experiment with ZNF721 full-length, 0.00688 relative 10-mer count with ZNF721 DBD1 and 0.00647 relative 10-mer count with ZNF721 DBD2.

On to CCACGACCCC, for which the binding signal with ZNF721 full-length turned out to be 0.118 relative 10-mer count; with ZNF721 DBD1 it was 0.00344 relative 10-mer count; in the experiment with ZNF721 DBD2, 0.003 relative 10-mer count.

As to CCATCCCCAC, the binding signal is 0.116 relative 10-mer count with ZNF721 full-length, 0.00537 relative 10-mer count with ZNF721 DBD1 and 0.00372 relative 10-mer count with ZNF721 DBD2.

The values are drawn from article PMC13541613, “GHT-SELEX demonstrates unexpectedly high intrinsic sequence specificity and complex DNA binding of many human transcription factors”.
